In PubChem BioAssay (NCATS):
Records with an inconclusive call do not appear. Activity calls are given as the source filed them. Calls come from the whole dose curve; as a rule, active = well fitted inhibition curve with a large enough effect; inconclusive = small, poorly fitted or top-dose-only effect; inactive = flat fitted curve, though single readings scatter. Bridge positions count the residues as written; N and C are the ends. Square brackets hold non-standard residues; d marks the D form. Peptide text beside a SMILES is read from it. * marks the point of attachment. Ileψ(thiazoline)Cys = CC[C@H](C)[C@H](N)C1=N[C@H](C(=O)*)CS1; d(aIle) = CC[C@H](C)[C@@H](N)C(=O)O; dOrn = NCCC[C@@H](N)C(=O)O

How the values were obtained:
[1] = biological target: Luciferin 4-monooxygenase (Photinus pyralis) (UniProt P08659); assay: Biochemical firefly luciferase enzyme assay for NPC (AID 624030);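 note: purified P. pyralis luciferase at 10 nM with luciferin and ATP substrate; nearly all actives have a fitted effect of over 70% in size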
How it was run: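 Direct inhibition of firefly luciferase enzyme (10 nM final, 50 mM Tris Acetate) assessed by luminescence within 5 minutes. Percent activity scaled between DMSO and PTC124 positive control, with concentration-effect curves classified by fit quality and response.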

[2] = test system: Dd2; assay: qHTS profiling for inhibitors of Plasmodium falciparum proliferation (AID 504749); note: nearly all actives have a fitted effect of over 60% in size; note: potency is the fitted concentration of half-maximal effect; details: P. falciparum in erythrocytes, SYBR Green DNA, 72 h; series mostly up to 12.8 µM
How it was run: (§1)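 In a 72 h erythrocytic culture (37 C, humidified, 5% CO2) at 2.5% hematocrit and 0.3% starting parasitemia, compounds were tested; SYBR Green I in detergent lysis buffer stained parasite DNA overnight.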

[3] = test system: AA1029; assay: as above; details: P. falciparum in erythrocytes, SYBR Green DNA, 72 h; series mostly up to 12.8 µM
How it was run: as §1

[4] = test system: ATS189; assay: as above; details: P. falciparum in erythrocytes, SYBR Green DNA, 72 h; series mostly up to 12.8 µM
How it was run: as §1

[5] = test system: CP211; assay: as above; details: P. falciparum in erythrocytes, SYBR Green DNA, 72 h; series mostly up to 12.8 µM
How it was run: as §1

[6] = test system: CP237; assay: as above; details: P. falciparum in erythrocytes, SYBR Green DNA, 72 h; series mostly up to 12.8 µM
How it was run: as §1

[7] = test system: CP265; assay: as above; details: P. falciparum in erythrocytes, SYBR Green DNA, 72 h; series mostly up to 12.8 µM
How it was run: as §1

[8] = test system: CP269; assay: as above; details: P. falciparum in erythrocytes, SYBR Green DNA, 72 h; series mostly up to 12.8 µM
How it was run: as §1

[9] = test system: CP286; assay: as above; details: P. falciparum in erythrocytes, SYBR Green DNA, 72 h; series mostly up to 12.8 µM
How it was run: as §1

[10] = test system: CP297; assay: as above; details: P. falciparum in erythrocytes, SYBR Green DNA, 72 h; series mostly up to 12.8 µM
How it was run: as §1

[11] = test system: DIV30; assay: as above; details: P. falciparum in erythrocytes, SYBR Green DNA, 72 h; series mostly up to 12.8 µM
How it was run: as §1

[12] = test system: ECU; assay: as above; details: P. falciparum in erythrocytes, SYBR Green DNA, 72 h; series mostly up to 12.8 µM
How it was run: as §1

[13] = test system: PAD; assay: as above; details: P. falciparum in erythrocytes, SYBR Green DNA, 72 h; series mostly up to 12.8 µM
How it was run: as §1

[14] = test system: PC15; assay: as above; details: P. falciparum in erythrocytes, SYBR Green DNA, 72 h; series mostly up to 12.8 µM
How it was run: as §1

[15] = test system: TAB165; assay: as above; details: P. falciparum in erythrocytes, SYBR Green DNA, 72 h; series mostly up to 12.8 µM
How it was run: as §1

[16] = test system: CP194; assay: as above; details: P. falciparum in erythrocytes, SYBR Green DNA, 72 h; series mostly up to 12.8 µM
How it was run: as §1

[17] = test system: CP268; assay: as above; details: P. falciparum in erythrocytes, SYBR Green DNA, 72 h; series mostly up to 12.8 µM
How it was run: as §1

[18] = test system: DIV14; assay: as above; details: P. falciparum in erythrocytes, SYBR Green DNA, 72 h; series mostly up to 12.8 µM
How it was run: as §1

[19] = test system: P93_24; assay: as above; details: P. falciparum in erythrocytes, SYBR Green DNA, 72 h; series mostly up to 12.8 µM
How it was run: as §1

[20] = test system: DIV17; assay: as above; details: P. falciparum in erythrocytes, SYBR Green DNA, 72 h; series mostly up to 12.8 µM
How it was run: as §1

Measured: Potency

Luciferin 4-monooxygenase (Photinus pyralis), sequence (P08659 whole entry, looked up): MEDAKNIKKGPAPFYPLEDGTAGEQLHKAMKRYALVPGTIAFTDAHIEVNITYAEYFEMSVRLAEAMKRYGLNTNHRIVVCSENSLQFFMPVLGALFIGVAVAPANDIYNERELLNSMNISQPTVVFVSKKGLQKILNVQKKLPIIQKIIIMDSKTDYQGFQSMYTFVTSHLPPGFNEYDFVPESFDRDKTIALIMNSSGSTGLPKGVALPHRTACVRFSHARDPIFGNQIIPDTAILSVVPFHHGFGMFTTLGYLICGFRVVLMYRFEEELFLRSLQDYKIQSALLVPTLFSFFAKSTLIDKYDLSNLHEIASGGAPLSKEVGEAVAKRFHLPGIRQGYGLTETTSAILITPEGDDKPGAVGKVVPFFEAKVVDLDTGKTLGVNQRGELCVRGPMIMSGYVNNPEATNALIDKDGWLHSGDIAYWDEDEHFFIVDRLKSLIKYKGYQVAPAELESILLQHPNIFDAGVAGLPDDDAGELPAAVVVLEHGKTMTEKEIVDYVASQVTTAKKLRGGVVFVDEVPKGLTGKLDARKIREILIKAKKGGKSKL

CO[C@H]1[C@H](O[C@H]2O[C@@H](C)[C@@H](O[C@@H]3C[C@](C)(O)[C@H](OC(=O)CC(C)C)[C@H](C)O3)[C@@H](N(C)C)[C@@H]2O)[C@@H](CC=O)C[C@@H](C)[C@@H](O)/C=C\C=C/C[C@@H](C)OC(=O)C[C@H]1OC(C)=O
inactive: [1]
active: [2] 1.41 µM

C/C(=C(/CCO)SSC[C@@H]1CCCO1)N(C=O)Cc1cnc(C)nc1N
inactive: [1]

CCCCC[C@H](O)/C=C\[C@@H]1[C@H](O)CC(=O)[C@@H]1CCCCCCC(=O)O
not listed: [16] | [17] | [18] | [19] | [20]
inactive: all other assays above

CC(=O)O[C@H]1C[C@@]2(C)[C@H](C[C@@H](O)[C@H]3[C@@]4(C)CC[C@@H](O)[C@@H](C)[C@H]4CC[C@@]32C)C1=C(CCC=C(C)C)C(=O)O
not listed: [1] | [20]
inactive: all other assays above

O[C@@](CCN1CCCC1)(c1ccccc1)C1CCCCC1
active: [18] 2.87 µM | [20] 3.22 µM
inactive: [1] | [4] | [6] | [17] | [8] | [9] | [10] | [12]

CC1(C)O[C@@H]2C[C@H]3[C@H]4C[C@H](F)C5=CC(=O)CC[C@]5(C)[C@@H]4[C@H](O)C[C@]3(C)[C@]2(C(=O)CO)O1
inactive: all assays above

CC(=O)O[C@]1(C(C)=O)CC[C@@H]2[C@@H]3C=C(C)C4=CC(=O)CC[C@@]4(C)[C@H]3CC[C@]21C
inactive: all assays above

Cc1onc(-c2ccccc2Cl)c1C(=O)N[C@H]1C(=O)N2[C@H]1SC(C)(C)[C@H]2C(=O)O
inactive: all assays above

C[C@H]1CS(=O)(=O)CCN1/N=C\c1ccc([N+](=O)[O-])o1
not listed: [18] | [20]
inactive: all other assays above

CC(C)(C)NC[C@H](O)COc1cccc2c1C[C@@H](O)[C@@H](O)C2
not listed: [1]
inactive: all other assays above

CC[C@@H]1OC(=O)[C@H](C)[C@H](O[C@@H]2C[C@](C)(OC)[C@H](O)[C@H](C)O2)[C@H](C)[C@H](O[C@@H]2O[C@@H](C)C[C@@H](N(C)C)[C@@H]2O)[C@](C)(O)C[C@H](C)C(=NOCOCCOC)[C@H](C)[C@H](O)[C@]1(C)O
not listed: [2] | [5] | [8] | [10]
inactive: all other assays above

CC[C@H](C)[C@H](N)C1=N[C@H](C(=O)N[C@@H](CC(C)C)C(=O)N[C@@H](CCC(=O)O)C(=O)N[C@@H](C(=O)N[C@H]2CCCCNC(=O)[C@@H](CC(N)=O)NC(=O)[C@@H](CC(=O)O)NC(=O)[C@@H](Cc3cnc[nH]3)NC(=O)[C@@H](Cc3ccccc3)NC(=O)[C@@H]([C@@H](C)CC)NC(=O)[C@@H](CCCN)NC2=O)[C@@H](C)CC)CS1 ({Ileψ(thiazoline)Cys}-LE[d(aIle)]K[dOrn][d(aIle)][dF][dH][dD][dN]; lactam 4-C)
inactive: all assays above

COc1ccccc1OC[C@H](O)CO
inactive: all assays above

CCC(=O)OCC(=O)[C@@]1(OC(=O)CC)[C@H](C)C[C@@H]2[C@@H]3[C@H]([C@@H](O)C[C@@]21C)[C@]1(C)C=CC(=O)C=C1C[C@@H]3Cl
active: [10] 5.1 µM | [18] 5.1 µM | [15] 3.98 µM
inactive: [1] | [3] | [16] | [5]

CC1=C(C(=O)O)N2C(=O)[C@@H](NC(=O)[C@@H](N)c3ccc(O)cc3)[C@@H]2SC1
not listed: [1] | [5]
inactive: all other assays above

C[C@H](O)Cn1cnc2c1c(=O)n(C)c(=O)n2C
inactive: all assays above

CCOC(=O)O[C@@H](C)OC(=O)[C@@H]1N2C(=O)[C@@H](NC(=O)[C@@H](N)c3ccccc3)[C@H]2SC1(C)C
inactive: all assays above

C[C@H]1CC[C@]2(OC1)O[C@@H]1C[C@@H]3[C@@H]4CC[C@H]5C[C@@H](O)CC[C@]5(C)[C@@H]4CC(=O)[C@@]3(C)[C@H]1[C@@H]2C
inactive: all assays above

CCN[C@@H]1C[C@H](N)[C@H](O[C@H]2OC(CN)=CC[C@H]2N)[C@@H](O)[C@H]1O[C@H]1OC[C@@](C)(O)[C@@H](NC)[C@@H]1O
inactive: all assays above

CC(C)(C)NC(=O)[C@@H]1CC[C@@H]2[C@@H]3CC[C@@H]4NC(=O)C=C[C@@]4(C)[C@H]3CC[C@]21C
inactive: all assays above

C[C@@H]1C[C@H]2[C@@H]3C[C@H](F)C4=CC(=O)C=C[C@@]4(C)[C@]3(F)[C@H](O)C[C@]2(C)[C@@]1(O)C(=O)CO
inactive: all assays above

CN1CCCN=C1/C=C\c1cccs1
inactive: [1]

COc1c(O[C@H]2O[C@@H](CO)[C@@H](O)[C@@H](O)[C@@H]2O)cc2c(c1OC)-c1ccc(SC)c(=O)cc1[C@H](NC(C)=O)CC2
inactive: all assays above

CO[C@@H]1C[C@H](O[C@H]2[C@@H](C)[C@H](O[C@@H]3O[C@@H](C)C[C@@H](N(C)C)[C@@H]3OC(C)=O)[C@H](C)C[C@]3(CO3)C(=O)[C@H](C)[C@H](OC(C)=O)[C@H](C)[C@H](C)OC(=O)[C@@H]2C)O[C@H](C)[C@@H]1OC(C)=O
inactive: all assays above

COc1ccc(OC)c([C@H](O)CNC(=O)CN)c1
not listed: [1]
inactive: all other assays above
